This passage reports outcome results from PubChem BioAssay AID504861 (Broad Institute, 2011).

Among all 1,200 compounds or so, about 290 (24%) were called active. Roughly 3% stayed inconclusive and do not appear here.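 Rule for the calls: active = compounds lowering cell viability signal with fitted half-maximal concentration at most ten times their highest tested concentration; inconclusive = flat fit with 30 to 70% signal loss, or poor fit; inactive = the rest.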 A selection follows. Entries that show only a call come without a potency. Potency and affinity values are given separately.

This assay can be described thus: cytotoxicity in HEK293T cells – cell-based, CellTiter-Glo luminescence, cherry-picks, cytotoxicity control for LMP1 NF-kB inhibitor project, dose response (AID 504861). The settings on record: HEK293T viability, CellTiter-Glo ATP luminescence, 48 h; series mostly up to 26 µM.
With `O=C(CN1C(=O)c2ccccc2S1(=O)=O)c1ccccc1F`, the molecule was classed as inactive. Then `COc1ccc(NC(=O)N(CCN2CCCC2)Cc2cc3cc(OC)c(OC)cc3[nH]c2=O)cc1`, with “inactive”; and `CC(C)CC1C(=O)N(Cc2cn(CC3CCCCC3)nn2)CCS(=O)(=O)N1Cc1ccc(-c2ccc(F)nc2)cc1` (centres undefined), with “inactive”.

Regarding `O=C(Nc1ccccn1)NC1CCCCC1`, the molecule was classed as inactive. `Cc1ccc(C(=O)Nc2ccc3ncccc3c2)cc1`: the molecule was called inactive. The value for `CCC(C)N1C(=O)CCC1C(=O)N1CCN(c2ccc(F)cc2)CC1` (centres undefined) was “inactive”. For the molecule `c1cncc(CNc2ncnc3ccc(-c4ccoc4)cc23)c1`, the molecule was classed as inactive. Regarding `O=c1cc(-c2ccccc2)[nH]c2ccc(F)cc12`, the molecule was called inactive.

As for `CCOc1ccc(OCc2cccc(C(=O)N3CCCC3)c2)cc1`, the call was inactive. In the case of `COc1ccc(-c2ccc3c(c2)S(=O)(=O)c2cccc(C(=O)NCc4cc(C)oc4C(F)(F)F)c2C3=O)cc1OC`, the result was inactive. With `COCCCNC(=O)CN1C(=O)COc2ccc(S(=O)(=O)N3CCOCC3)cc21`, the outcome was inactive. Consider `CN1CCc2cccc3c2C1Cc1ccc(O)c(O)c1-3` (centres undefined), for which the molecule was classed as inactive. Then `CSc1ccccc1NC(=O)CN1CCCCC1C` (centres undefined), with “inactive”; and `COc1ccc2cc(-c3cc(C(=O)OCC(=O)Nc4c(C)n(C)n(-c5ccccc5)c4=O)c4ccccc4n3)ccc2c1`, with “inactive”; and `CCc1ccc(/C=C/C(=O)C2C(=O)c3ccccc3C2=O)cc1`, with “inactive”. The value for `N#CCCn1cc(C(=O)Nc2ccccn2)c(-c2ccccc2)n1` was “inactive”; that for `CC1=NN(C(N)=S)C(=O)C1N=Nc1cccc(C(=O)O)c1` (centres undefined) was “inactive”; that for `C[C@@]12C(=O)N(Cc3ccccc3)CC(=O)N1[C@H](/C=C/c1ccccc1)[C@@H]1C(=O)N(c3ccccc3)C(=O)[C@@H]12` was “inactive”.

`COc1cc(OC)cc(C(=O)N[C@H](C(=O)OCC(=O)c2ccc(C)c([N+](=O)[O-])c2)C(C)C)c1`: the outcome was inactive. `Clc1ccc(-n2ncc3c(N4CCCC4)ncnc32)cc1`: the outcome was inactive. As for `COc1cc(CC(=O)N(c2ccccc2)c2nc(C)cs2)cc(OC)c1OC`, the molecule was classed as inactive.

As to `Cc1nc2sc(-c3ccccc3)cc2c(=O)n1N`, the molecule was classed as inactive. With `COCCN1CSC(=S)N(Cc2ccco2)C1`, the outcome was inactive.

On to `O=C(Nc1ccc(Cl)cc1)Nc1nnc(CSCc2ccc(Cl)cc2)s1`, for which the outcome was inactive.

As to `COc1cc(NCCCCCCN)c2ncccc2c1OC`, the molecule was called inactive. Then `COc1cccc(/C=N\NC(=O)c2ccc(C)nc2)c1`, with “inactive”; and `O=C(C=C1SCCS1)/C=C/c1ccco1`, with “inactive”; and `COc1cccc(C(=O)CC(=O)C(=O)Nc2ccc(C)cc2Cl)c1`, with “inactive”. The value for `CCSC1=C(C#N)C(c2ccc(C)o2)CC(=O)N1` (centres undefined) was “inactive”; that for `CCCC(=O)NCCCc1nc2ccccc2[nH]1` was “inactive”; that for `CCOc1ccc(/C=N/Nc2cc(N3CCOCC3)ncn2)c(O)c1` was “inactive”. With `Cc1cc(=O)[nH]c(N/N=C/c2ccc(C)o2)n1`, the call was inactive. Then `Cc1cc(N=Cc2c(O)ccc3cc(Br)ccc23)no1`, with “inactive”.

As to `COc1ccc(NC(=O)c2cc3ccccc3oc2=O)cc1`, the result was inactive. Regarding `O=C1c2ccccc2C(Nc2cccnc2)N1Cc1ccccc1` (centres undefined), the molecule was classed as inactive. Then `C[C@H](CO)N1C[C@H](C)[C@@H](CN(C)C(=O)NC2CCCCC2)Oc2c(NS(=O)(=O)c3cn(C)cn3)cccc2C1=O`, with “inactive”. Regarding `COc1ccc(C(c2sc3nc(C)nn3c2O)N2CCC(C(N)=O)CC2)cc1OC` (centres undefined), the molecule was classed as inactive. Then `CCCN(CCC)c1ncnc2nc[nH]c12`, with “inactive”; and `Cc1ccc(-n2nc(C(=O)NCc3ccc(C)o3)c3c4ccccc4n(C)c3c2=O)cc1`, with “inactive”. As for `Cc1ccc(-c2nnn(CC(=O)N(Cc3ccco3)C(C(=O)NC(C)(C)C)c3ccncc3)n2)o1` (centres undefined), the outcome was inactive.

On to `CCC(C)n1ncn(-c2ccc(N3CCN(c4ccc(OCC5COC(Cn6cncn6)(c6ccc(Cl)cc6Cl)O5)cc4)CC3)cc2)c1=O` (centres undefined), for which the outcome was inactive. Consider `CC(=C/c1ccccc1)/C=N/n1c(-c2ccncc2)n[nH]c1=S`, for which the result was inactive. Then `CCCc1c(C(=O)N/N=C(\C)c2ccccn2)nnn1-c1nonc1N`, with “inactive”; and `N/C(=N\OC(=O)c1cccc(Br)c1)c1ccccn1`, with “inactive”. As to `Cc1ccnc(NC(=O)c2cccc(NC(=O)c3ccc(Cl)c(Cl)c3)c2)c1`, the result was inactive. Turning to `O=C(O)c1ccc(C=NN=C2c3ccccc3-c3ccccc32)cc1`, the call was inactive. The value for `Cc1ccc(CCNC(=O)CCc2nc3ccccc3[nH]2)cc1` was “inactive”; that for `CCn1c2ccccc2c2cc(/C=N/n3c(-c4cc(C)[nH]n4)n[nH]c3=S)ccc21` was “inactive”; that for `O=C(O)c1cn2c3c(ccc(Cl)c3c1=O)OCC2` was “inactive”.

On to `S=c1[nH]nc(C2CCCCC2)n1/N=C/c1ccncc1`, for which the call was inactive. Then `CCN(CC)S(=O)(=O)c1ccc(N=NC2=C(O)CCCC2=O)cc1`, with “inactive”; and `CCN(CC)S(=O)(=O)c1ccc(N/N=C/c2ccc(O)cc2O)nc1`, with “inactive”; and `COC(=O)C1=NNC(C(=O)OC)C1c1ccccc1` (centres undefined), with “inactive”. Consider `COCCCNCC1C(Oc2ccc(Cl)cc2)C(=O)N1c1ccccc1C` (centres undefined), for which the result was inactive. Regarding `COc1ccc(C(=O)Nc2cc(C)c(NC(=O)c3ccccc3OC)cn2)cc1`, the molecule was called inactive.

Regarding `COc1ccccc1-n1cc([C@@H]2C[C@H]3CN(c4ccccc4)C(=O)[C@]34CCCN24)cn1`, the call was inactive. In the case of `COc1ccc2cc(C(N)=O)/c(=N\NC(=O)c3ccccc3)oc2c1`, the molecule was called inactive. Consider `CCOC(=O)CNC(=O)CSc1nnc(NC(=O)c2ccc(C)cc2)s1`, for which the molecule was called inactive. As for `Nc1cc(=O)[nH]c(SCCSc2cc(Cl)ccc2Cl)n1`, the outcome was inactive.

For `O=C(Nc1ccc(N2CCOCC2)cc1)c1cn2ccccc2n1`, the result was inactive. With `COc1cc(/C=C(\C#N)c2ccccn2)ccc1OCc1ccccc1Cl`, the call was inactive. `CN(C)CCN(Cc1ccc(Cl)cc1)c1ccccn1`: the outcome was inactive. On to `CCn1c2ccccc2c2cc(/C=N/n3c(C)nnc3C)ccc21`, for which the molecule was classed as inactive. Take `Cn1cccc1C(=O)OCC(=O)Nc1ccc2c(c1)OCO2`: the outcome was inactive. Then `Cc1ccc2oc(C(=O)Nc3ccc(S(=O)(=O)Nc4onc(C)c4C)cc3)c(C)c2c1`, with “inactive”; and `O=C(CN1C(=O)c2ccccc2S1(=O)=O)c1ccc(F)c(F)c1`, with “inactive”. Consider `CC(=O)c1sc(NC(=O)C2COc3ccccc3O2)nc1C` (centres undefined), for which the outcome was inactive. With `Cc1ccccc1NC(=O)CN1C(=O)S/C(=C\c2cccn2-c2cccc(C(=O)O)c2)C1=O`, the result was inactive.

For `O=C(O)/C=C/c1ccc2ccccc2n1`, the result was inactive.
